Assay [1] is described as follows: binders of probe aFSTL3 on microarray, primary screen, stem cell growth factor project, biochemical, small-molecule microarray, fluorescence 635/667 (AID 1064).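 Further: measures binding of the biotinylated anti-FSTL3 antibody to printed compounds.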 Particulars: higher = more signal.
Assay [2] in a line: binders from COS7 lysate, DM2A8 probe, primary screen, torsin A project, cell lysate, small-molecule microarray, fluorescence 635/667 (AID 1065). As to conditions: higher = more signal, COS7 lysate expressing mutant human TOR1A.
Assay [3] is described as follows: binders of probe aFGF2 on microarray, primary screen, stem cell growth factor project, biochemical, small-molecule microarray, fluorescence 635/667 (AID 1067).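 Further: measures binding of biotinylated aFGF2 protein to printed compounds on slides; z-score merges feature fluorescence and signal-to-noise across triplicate slides.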 Particulars: higher = more signal.
The nature of assay [4]: binders of probe aFGF10 on microarray, primary screen, stem cell growth factor project, biochemical, small-molecule microarray, fluorescence 635/667 (AID 1071).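 Further: score merges 667 nm spot intensity and signal to noise from triplicate slides.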 As to conditions: higher = more signal.
Assay [5] deals with Neurogenic locus notch homolog protein 2 (Homo sapiens) (UniProt Q04721). The experiment in a line: Notch2 binders on small-molecule microarrays, primary screen, biochemical, small-molecule microarray, 635 nm fluorescence, stem cell growth factors (AID 1073). Particulars: Notch2 binding, higher = more signal.
Neurogenic locus notch homolog protein 2 (Homo sapiens), sequence (Q04721 whole entry, looked up, canonical isoform): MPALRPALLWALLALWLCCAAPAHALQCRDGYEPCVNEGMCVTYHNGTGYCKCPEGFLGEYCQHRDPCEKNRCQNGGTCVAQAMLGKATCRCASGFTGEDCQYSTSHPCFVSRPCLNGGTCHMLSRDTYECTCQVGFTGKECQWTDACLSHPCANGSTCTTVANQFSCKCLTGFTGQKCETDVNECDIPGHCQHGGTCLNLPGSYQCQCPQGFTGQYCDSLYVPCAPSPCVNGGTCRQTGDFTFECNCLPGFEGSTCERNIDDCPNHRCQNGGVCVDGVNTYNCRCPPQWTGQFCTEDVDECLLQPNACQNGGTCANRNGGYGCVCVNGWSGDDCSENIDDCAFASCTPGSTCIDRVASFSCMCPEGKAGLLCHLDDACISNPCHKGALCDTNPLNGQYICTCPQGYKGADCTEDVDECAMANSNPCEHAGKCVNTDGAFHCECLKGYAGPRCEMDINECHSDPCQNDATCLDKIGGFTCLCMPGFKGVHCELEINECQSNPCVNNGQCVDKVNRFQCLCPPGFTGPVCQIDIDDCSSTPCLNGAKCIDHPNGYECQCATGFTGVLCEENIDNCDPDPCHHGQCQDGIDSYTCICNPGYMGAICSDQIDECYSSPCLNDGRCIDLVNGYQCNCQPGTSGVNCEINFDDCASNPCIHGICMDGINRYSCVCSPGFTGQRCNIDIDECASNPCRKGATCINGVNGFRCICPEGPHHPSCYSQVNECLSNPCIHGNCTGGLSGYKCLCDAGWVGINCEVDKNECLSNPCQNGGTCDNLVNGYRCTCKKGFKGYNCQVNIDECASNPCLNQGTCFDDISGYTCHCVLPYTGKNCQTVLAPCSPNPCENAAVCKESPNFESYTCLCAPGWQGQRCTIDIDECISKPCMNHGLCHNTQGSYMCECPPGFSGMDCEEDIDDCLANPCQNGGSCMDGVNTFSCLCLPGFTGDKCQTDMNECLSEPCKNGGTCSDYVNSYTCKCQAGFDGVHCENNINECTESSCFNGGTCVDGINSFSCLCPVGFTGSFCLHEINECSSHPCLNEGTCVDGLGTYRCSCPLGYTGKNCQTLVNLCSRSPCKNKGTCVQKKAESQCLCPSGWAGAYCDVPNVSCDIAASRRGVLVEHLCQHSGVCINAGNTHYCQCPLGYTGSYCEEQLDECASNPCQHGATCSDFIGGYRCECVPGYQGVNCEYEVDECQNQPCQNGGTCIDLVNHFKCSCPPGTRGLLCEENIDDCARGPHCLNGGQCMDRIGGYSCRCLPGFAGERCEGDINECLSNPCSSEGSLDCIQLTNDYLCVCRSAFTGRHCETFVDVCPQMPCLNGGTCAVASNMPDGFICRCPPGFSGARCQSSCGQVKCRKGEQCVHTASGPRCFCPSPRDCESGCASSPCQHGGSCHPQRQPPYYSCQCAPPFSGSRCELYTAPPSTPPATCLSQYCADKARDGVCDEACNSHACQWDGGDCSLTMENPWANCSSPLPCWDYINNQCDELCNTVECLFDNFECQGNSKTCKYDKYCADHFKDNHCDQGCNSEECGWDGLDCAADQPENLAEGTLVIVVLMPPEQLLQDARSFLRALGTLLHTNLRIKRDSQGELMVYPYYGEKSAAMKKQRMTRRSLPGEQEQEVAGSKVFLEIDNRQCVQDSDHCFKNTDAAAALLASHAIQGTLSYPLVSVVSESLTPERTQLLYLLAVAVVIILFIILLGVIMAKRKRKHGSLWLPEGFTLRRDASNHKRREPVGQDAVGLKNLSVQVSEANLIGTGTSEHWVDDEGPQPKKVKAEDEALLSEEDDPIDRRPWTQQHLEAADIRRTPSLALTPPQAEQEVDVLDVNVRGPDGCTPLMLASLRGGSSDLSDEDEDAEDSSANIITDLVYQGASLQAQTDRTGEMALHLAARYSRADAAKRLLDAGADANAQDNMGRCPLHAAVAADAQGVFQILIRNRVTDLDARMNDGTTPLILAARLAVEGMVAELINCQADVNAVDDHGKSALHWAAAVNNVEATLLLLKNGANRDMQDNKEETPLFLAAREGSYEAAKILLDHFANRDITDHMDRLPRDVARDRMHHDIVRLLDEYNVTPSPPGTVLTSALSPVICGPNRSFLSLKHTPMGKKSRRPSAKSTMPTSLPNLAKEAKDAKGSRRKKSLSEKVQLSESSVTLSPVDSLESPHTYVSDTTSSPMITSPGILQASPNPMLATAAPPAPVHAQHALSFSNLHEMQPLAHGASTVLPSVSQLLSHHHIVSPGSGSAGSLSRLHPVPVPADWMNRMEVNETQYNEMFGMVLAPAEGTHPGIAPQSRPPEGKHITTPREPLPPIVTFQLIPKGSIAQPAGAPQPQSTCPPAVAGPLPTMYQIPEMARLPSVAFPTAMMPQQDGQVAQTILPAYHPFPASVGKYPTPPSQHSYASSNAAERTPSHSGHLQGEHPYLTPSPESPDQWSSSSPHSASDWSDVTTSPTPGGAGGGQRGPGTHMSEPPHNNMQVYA
Assay [6] addresses Pro-neuregulin-1, membrane-bound isoform (Homo sapiens) (UniProt Q02297). As to the kind of experiment: NRG1 binders on small-molecule microarrays, primary screen, psychiatric disease protein project, biochemical, small-molecule microarray, fluorescence 635/667 (AID 1075).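 Further: score combines 667 nm spot fluorescence with signal to noise.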 As to conditions: NRG1 binding, 635 nm fluorescence, higher = more signal.
Assay [7] has as its system Neuregulin-1 EGF-like domain. As to the kind of experiment: binders of neuregulin-1 EGF-like domain, primary screen, biochemical, small-molecule microarray, 635 nm fluorescence (AID 1081).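 Further: binding of the protein to compounds printed on small-molecule microarray slides.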 As to conditions: small-molecule microarray binding, higher = more signal.
Assay [8] in a line: FRG1 promoter luciferase signal modulators, primary screen, FRG1 inhibition for FSHD, cell-based, C2C12 myotubes, firefly/Renilla luciferase, luminescence (AID 1084). Particulars: higher = more signal, called active from +8 up or from −8 down.
Assay [9] in a line: binders of probe aFST on microarray, primary screen, stem cell growth factor project, biochemical, small-molecule microarray, fluorescence 635/667 (AID 1086).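 Further: score merges 667 nm fluorescence with signal-to-noise of each printed compound spot.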 Particulars: higher = more signal.
Assay [10] is described as follows: binders of probe aHhip on microarray, primary screen, stem cell growth factor project, biochemical, small-molecule microarray, fluorescence 635/667 (AID 1087).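 Further: score merges spot fluorescence at 667nm with spot signal to noise ratio.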 As to conditions: higher = more signal.

The text below walks through data of PubChem BioAssay.

Active and inactive are the calls of the source.

Pro-neuregulin-1, membrane-bound isoform (Homo sapiens), sequence (Q02297 whole entry, looked up, the tested form may be a part, canonical isoform): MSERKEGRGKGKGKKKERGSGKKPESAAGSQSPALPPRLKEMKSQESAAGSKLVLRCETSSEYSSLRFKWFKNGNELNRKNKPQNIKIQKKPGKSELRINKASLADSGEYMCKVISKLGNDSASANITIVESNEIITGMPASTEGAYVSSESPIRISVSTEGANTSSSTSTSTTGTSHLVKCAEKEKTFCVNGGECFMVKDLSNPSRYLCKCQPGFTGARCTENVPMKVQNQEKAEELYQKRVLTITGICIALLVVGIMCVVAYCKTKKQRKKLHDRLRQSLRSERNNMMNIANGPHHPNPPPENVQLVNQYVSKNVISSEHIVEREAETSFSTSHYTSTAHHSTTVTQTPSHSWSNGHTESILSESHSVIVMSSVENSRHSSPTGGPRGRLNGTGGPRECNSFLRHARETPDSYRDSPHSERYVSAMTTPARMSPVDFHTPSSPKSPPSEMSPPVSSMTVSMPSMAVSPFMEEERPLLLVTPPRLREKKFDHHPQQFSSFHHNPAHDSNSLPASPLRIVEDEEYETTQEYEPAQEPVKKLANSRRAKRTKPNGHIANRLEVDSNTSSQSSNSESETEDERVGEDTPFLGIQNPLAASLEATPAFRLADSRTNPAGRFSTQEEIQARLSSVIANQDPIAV

For `COc1ccc([Si](C)(C)[C@H]2[C@H](CCO)O[C@@]3(C(=O)N(Cc4cccc(NC(=O)[C@H](C)O)c4)c4ccccc43)[C@@H]2C)cc1`, the composite z-score in assay [1] was -0.456; in assay [2], 0.634; in assay [3], -0.101; in assay [4] it was 0.136; in [5] it was 0.612; in assay [6] it was 0.84. For the same molecule, the values for the composite z-score in assay [7], in assay [9] and in [10] were 1.22, -0.0054 and 0.212, respectively. For the same molecule, the z-score in [8] is -2.68 (inactive).
Take `CC(C)CN1CCc2nc(-c3ccccc3)c3c(c2CC1)CO[C@@H](C)C3`: the composite z-score in assay [1] is 0.0816; in assay [2], 0.252; in [3] it was -0.0594; in [4], 0.309; in [5] it was 0.834; in [6] it was -0.117. The composite z-score stood at 0.132 in assay [7], 0.594 in [9] and 0.394 in assay [10]. The z-score in assay [8] was -0.867 (inactive).
Turning to `O=C1[C@H]2[C@H]3[C@H](O)[C@H](O)CC(=NO[C@@H]4O[C@H](CO)[C@@H](O)[C@H](O)[C@H]4O)[C@H]3CC[C@H]2C(=O)N1C1CCCCC1`, the composite z-score in assay [1] was -0.332; in [2], 1.49; in [3] it was -0.0659; in assay [4], -0.0948; in [5], 0.028; in [6], -0.197. Besides, the composite z-score in assay [7] was 0.995; in assay [9], 0.276; in assay [10], 0.841. Besides, in [8], the z-score is -0.225 (inactive).
With `O=C1O[C@@H](c2ccccc2)[C@@H](c2ccccc2)N2[C@@H](c3ccc(OCCO)cc3)[C@]3(C(=O)Nc4ccc(C#CCCO)cc43)[C@@H](C(=O)N3CCCCCCC3)[C@H]12`, the composite z-score stood at 3.26 in assay [1]; 2.28 in [2]; 0.702 in assay [3]; 1.12 in assay [4]; 1.36 in assay [5]; 2.02 in assay [6]. Also, the composite z-score in [7] was 1.18; in assay [9], 3.04; in assay [10], 2.53. For the same molecule, the z-score in assay [8] was -1.99 (inactive).
Consider `COCCOC(=O)N1C(=O)[C@@]2(c3cc(C#CCNC(N)=O)ccc31)[C@H](c1ccc(O)cc1)N1[C@H](c3ccccc3)[C@H](c3ccccc3)OC(=O)[C@H]1[C@@H]2C(=O)N1CCCCCCC1`, for which the composite z-score is 0.282 in assay [1]; 0.384 in assay [2]; -0.0022 in assay [3]; 0.646 in [4]; 1.1 in [5]; 0.523 in assay [6]. The values for the composite z-score in [7], in [9] and in assay [10] were 1.07, 1.2 and -0.0491, respectively. The z-score in assay [8] is -0.199 (inactive).
For the molecule `CC(C)=C1C(=O)C(c2ccccc2)=C2CN3C(=O)N(CCc4ccccc4)C(=O)[C@]3(Cc3ccc(F)cc3)[C@H]21`, the composite z-score in assay [1] is 0.565; in assay [2] it was -0.65; in assay [3], 0.0547; in assay [4], -0.247; in [5], -1.09; in assay [6], 1.3. Besides, the results for the composite z-score in assay [7], in [9] and in assay [10] were 0.134, 0.841 and 0.0722, respectively. For the same molecule, the z-score in assay [8] is -0.0896 (inactive).
`CCN1C(=O)[C@H]2[C@H]3[C@H](O)[C@H](O)CC(=NOCC=C(C)CCC=C(C)C)[C@H]3CC[C@H]2C1=O`: the composite z-score in assay [1] was -0.968; in [2], 0.689; in [3], -0.117; in assay [4] it was 0.923; in assay [5] it was 0.698; in [6], 0.65. Also, the values for the composite z-score in assay [7], in assay [9] and in assay [10] were 1.07, 0.617 and 0.183, respectively. For the same molecule, the z-score in [8] was -0.454 (inactive).
Take `CC1(C)OCC(C(O)C2=CCCCC2=O)CO1` (stereo not given): the composite z-score in [1] was -0.495; in assay [2], 0.547; in [3], -0.0607; in assay [4], 0.54; in assay [5], 0.214; in assay [6], 0.366. For the same molecule, the results for the composite z-score in [7], in assay [9] and in assay [10] were 0.979, 0.753 and 0.065, respectively. The z-score in assay [8] is 0.119 (inactive).
As to `CCN(CC)c1ccc(N2CC=CC34O[C@@H]5/C=C\CCC(C)OC(=O)C5[C@H]3C(=O)N(CCCO)[C@@H]4C2=O)cc1` (stereo not given in full), the composite z-score in assay [1] was 0.678; in assay [2], 0.215; in [3], -0.0766; in assay [4], 0.408; in assay [5], -0.659; in assay [6], 0.63. Also, the composite z-score is 1.58 in [7], -0.444 in assay [9] and -0.0237 in assay [10]. In assay [8], the z-score was 0.957 (inactive).
`C#CCCCON=C1C[C@@H](O)[C@@H](O)[C@@H]2[C@@H]3C(=O)N(Cc4ccccc4)C(=O)[C@@H]3CC[C@H]12`: the composite z-score was -0.304 in [1]; 0.251 in assay [2]; -0.116 in assay [3]; 0.317 in assay [4]; 0.69 in assay [5]; 0.197 in assay [6]. Further, the values for the composite z-score in [7], in assay [9] and in assay [10] were -0.0787, 0.149 and -0.169, respectively. Also, the z-score in assay [8] is -0.0765 (inactive).
Take `O=C1[C@H]2[C@H]3[C@H](O)[C@H](O)CC(=NOCc4ccccc4)[C@H]3CC[C@H]2C(=O)N1c1ccc(F)cc1F`: the composite z-score in [1] was -0.426; in [2], -0.0076; in [3] it was -0.0561; in [4], 0.0471; in assay [5] it was -0.0497; in [6], 0.757. Moreover, the composite z-score is 0.106 in assay [7], -0.314 in assay [9] and -0.214 in [10]. In addition, the z-score in assay [8] was 0.131 (inactive).
As for `O=C(NN=C1C[C@@H](O)[C@@H](O)[C@@H]2[C@@H]3C(=O)N(c4cccc(Oc5ccccc5)c4)C(=O)[C@@H]3CC[C@@H]12)OCc1ccccc1`, the composite z-score in assay [1] was 0.103; in assay [2], -0.336; in assay [3], -0.0891; in assay [4], 0.0457; in assay [5], 0.222; in assay [6] it was 0.259. The results for the composite z-score in [7], in assay [9] and in assay [10] were -0.157, 0.274 and 0.2, respectively. Further, in assay [8], the z-score is 0.31 (inactive).
Consider `CC(C)[Si]1(C(C)C)O[C@@H](c2ccccc2)c2cc(C3CC3)nc(-c3ccccc3)c21`, for which the composite z-score in assay [1] is -0.324; in [2], -0.598; in assay [3] it was -0.0494; in assay [4], -0.0526; in assay [5], 0.0397; in [6], -0.234. For the same molecule, the results for the composite z-score in [7], in [9] and in [10] were -0.717, -0.0973 and 0.0274, respectively. Also, in assay [8], the z-score is 0.178 (inactive).
As to `CCOC(=O)[C@H](Cc1ccccc1)NC(=O)CCC1CC(OC(=O)NCc2ccc3c(c2)OCO3)CC2(CCCC(COC(=O)NCc3cccc(C(F)(F)F)c3)O2)O1` (stereo not given in full), the composite z-score in [1] is -0.353; in assay [2], 0.226; in [3], -0.0985; in [4], 0.0907; in [5] it was 0.981; in [6] it was 0.0527. Further, the composite z-score in assay [7] is 0.481; in [9] it was 0.348; in assay [10], -0.0645. In [8], the z-score is -0.0878 (inactive).
Regarding `CC(C)CON=C1[C@H]2CCn3c(=O)n(-c4ccccc4)c(=O)n3[C@H]2[C@H](O)[C@@H]2O[C@H]12`, the composite z-score in assay [1] was -0.358; in [2], -0.0519; in assay [3], -0.102; in [4], 0.325; in [5], 0.532; in [6], -0.0371. In addition, the composite z-score was 0.323 in assay [7], 0.204 in assay [9] and -0.069 in [10]. Moreover, the z-score in assay [8] is -0.217 (inactive).
In the case of `C=CC[C@@H]1C=C[C@H](ON=C2c3cc(OC)ccc3O[C@H](c3cccc(OC)c3)[C@H]2O)[C@@H](CO)O1`, the composite z-score in assay [1] was -0.342; in assay [2], 0.0359; in assay [3] it was -0.1; in assay [4], 0.415; in [5], 0.144; in assay [6] it was 0.0499. Further, the composite z-score in assay [7] was -0.199; in [9] it was 0.127; in assay [10], -0.0994. In addition, the z-score in [8] was -0.577 (inactive).
With `CC(CCN1CCCCc2nc(C)c(C)cc21)=NOC(C)CN1CCCc2nc(C)c(C)cc21` (stereo not given), the composite z-score in assay [1] was found to be 0.0516; in assay [2] it was 0.471; in assay [3], 0.196; in assay [4] it was 0.943; in assay [5], 1.52; in assay [6], 1.35. For the same molecule, the composite z-score in [7] was determined as 1.06; in assay [9], 1.24; in assay [10], 0.82. Further, the z-score in assay [8] is 1.28 (inactive).
